This is an account of results in ChEMBL document CHEMBL3988442, “University of Dundee, Small-Polar-MMV Screening Library” (2021).

About 420 (0.61%) of roughly 69,000 compounds showed an effect of 50% or more. The sample holds strong results, similar compounds and a random draw of the others, so the mix is not that of the screen.

In this assay the target is T1, Histidine--tRNA ligase (Leishmania infantum) (UniProt A4I591).
T1 sequence (whole entry): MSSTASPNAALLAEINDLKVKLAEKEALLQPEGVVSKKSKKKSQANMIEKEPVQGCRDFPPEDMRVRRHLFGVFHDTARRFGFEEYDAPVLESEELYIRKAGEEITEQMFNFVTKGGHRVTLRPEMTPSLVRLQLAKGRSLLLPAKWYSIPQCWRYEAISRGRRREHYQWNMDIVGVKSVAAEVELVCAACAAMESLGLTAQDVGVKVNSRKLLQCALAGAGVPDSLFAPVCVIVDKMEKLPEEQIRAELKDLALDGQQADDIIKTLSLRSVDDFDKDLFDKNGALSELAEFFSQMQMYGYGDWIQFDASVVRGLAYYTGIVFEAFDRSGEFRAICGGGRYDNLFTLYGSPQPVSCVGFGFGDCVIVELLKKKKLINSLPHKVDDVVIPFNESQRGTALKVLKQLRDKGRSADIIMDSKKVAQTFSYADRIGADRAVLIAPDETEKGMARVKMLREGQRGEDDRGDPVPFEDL
Briefly: Leishmania infantum Histidine tRNA synthetase (LdHisRS). It is filed as functional. Set-up: scale not given: in the data most compounds retested in dose-response had high values. The conditions noted are these: 30 µM.
In the case of `Cn1cc(NS(=O)(=O)c2ccc3c(c2)CCCC3)ccc1=O`, the Percent Effect amounted to 41.8%. The same measure for `Cc1cnc(CNCc2cnc(-c3ccccc3C)s2)cn1`: 11.7%.

`CCCn1nc2c(cc1=O)CN(CC1CCCCO1)CC2` (stereo not given): the Percent Effect amounted to 79.5%. As to `Cc1cnccc1CNCc1ccc(OC23CCCN(CC2)C3)cc1` (stereo not given), the Percent Effect was 36.5%. For the molecule `CN1[C@H]2CC[C@@H]1CN(C(=O)c1sccc1S(N)(=O)=O)CC2`, the Percent Effect was determined as -12.7%. On to `COc1ccc(CN2CCO[C@H]3[C@H](Oc4ccccn4)CC[C@@H]32)cc1`, for which the Percent Effect worked out at 25.7%. The same measure for `CNc1[nH]nc(N)c1C(=O)Nc1ccccc1`: -15%.

Take `CN(C)CCN1CCO[C@@H]2CN(C(=O)Cc3ccsc3)CC[C@@H]2C1`: the Percent Effect amounted to 10%. The value for `Cc1oc(C)c(C(=O)N2CCN(Cc3cscn3)CC2)c1C` was 13.3%. Turning to `CC(C)CO[C@H]1CN(S(=O)(=O)c2cn(C)cn2)[C@@H]2CCCO[C@H]12`, the Percent Effect turned out to be 1.01%.

Turning to `c1ccc(-c2cc(CN3C[C@@H]4CC[C@H](C3)N(CC3CC3)C4)on2)cc1`, the Percent Effect turned out to be 26.7%. In the case of `COCC(=O)N1C[C@@H](OCc2cccnc2)[C@H]2OCCC[C@@H]21`, the Percent Effect turned out to be 14.6%.

On to `O=C(NC[C@H]1CCCC[C@H]1O)c1ccc2nc(-c3ccco3)[nH]c2c1`, for which the Percent Effect is 63.4%. Consider `CC(C)(C)C(=O)N1CCC(COCc2ccccc2)C1` (stereo not given), for which the Percent Effect stood at 8%.

For `Fc1cnc(N2C[C@H]3CCC[C@@]3(COc3ccccn3)C2)nc1`, the Percent Effect was 0%.

With `Cc1ccccc1-c1noc(CN2CCc3nn(C)c(=O)cc3C2)n1`, the Percent Effect was 103%. For the molecule `COC[C@@]12CC[C@@H](N3CCOCC3)C[C@H]1CCN(c1ncccc1F)C2`, the Percent Effect was 19.4%. The value for `CCOc1ccc(CN2CCN(CCOC)[C@@H]3CS(=O)(=O)C[C@@H]32)cc1` was 25%; that for `Cc1noc([C@H]2C[C@H]3OCC[C@H]3N(C3CCC3)C2)n1` was -1.06%; that for `CS(=O)(=O)N1C[C@@H]2CC[C@H](C1)N(C(=O)Cn1ccc3ccccc31)C2` was 11.6%. For the molecule `CNC(=O)[C@@]12CCO[C@@H]1CCN(S(=O)(=O)c1cc(C)cc(C)c1)C2`, the Percent Effect is 13%. The value for `Cc1nc[nH]c1CN1CCN(C(=O)CN2CCCC2)[C@H]2CS(=O)(=O)C[C@H]21` was 15.6%.

For the molecule `Cn1cccc(NC(=O)NCc2cccc(CO)c2)c1=O`, the Percent Effect turned out to be 55%. Regarding `Cc1nn(C)cc1NC(=O)CC1CCN(CCc2ccccc2)CC1`, the Percent Effect was 5.67%.

Take `O=C1[C@H]2CN(CC3CC3)C[C@H]2CN1Cc1cccc(F)c1`: the Percent Effect was -1.5%. For `CS(=O)(=O)N[C@@H]1COC[C@@H]2CN(Cc3ccoc3)C[C@@H]21`, the Percent Effect amounted to 6.94%. With `Cc1cc(C)cc(NC(=O)Nc2c(O)oc3ccccc3c2=O)c1`, the Percent Effect was found to be 16.1%.

As to `Cc1nc(-c2ccoc2)n(CC(=O)N(C)CC(C)C)c1C`, the Percent Effect was 15.8%. The value for `O=C(Nc1nccs1)c1csc(NC2CCCC2)n1` was 66.3%. Take `O=C(c1ccc(F)cc1)N1C[C@@H]2OCCN(c3ncccn3)[C@@H]2C1`: the Percent Effect was found to be 18.9%. Turning to `COc1ccc(CC(=O)N2CC[C@@H]3[C@H](CC2)N(C)CCS3(=O)=O)cc1`, the Percent Effect was found to be 17.1%. The value for `CN1CCN(Cc2nc3c(s2)CCCC3)[C@H]2CS(=O)(=O)C[C@H]21` was 18.3%; that for `COc1nccnc1-c1cc(NC2CCNCC2)nc2[nH]ccc12` was 55.3%. On to `O=C(c1ccco1)N1CC[C@@H]2O[C@@H](COCC3CCOCC3)CC[C@@H]21`, for which the Percent Effect was -0.84%. The same measure for `Cn1cc(C(=O)N2CCN(Cc3cscn3)CC2)ccc1=O`: 15.3%. The same measure for `CC(C)CN1C[C@@H]2OCC(=O)N(Cc3nccn3C)[C@@H]2C1`: 23%; for `CCCn1cc(NC(=O)c2cccc3cccnc23)ccc1=O`: 75.9%.

Turning to `O=C(c1ccoc1)N1CC[C@@H]2O[C@H](COCc3ccccn3)CC[C@@H]21`, the Percent Effect stood at 7.52%. The value for `CCN1C(=O)C[C@@H]2[C@@H]1CCN2S(=O)(=O)c1cccc(C)c1` was 0%; that for `CN(C)C[C@H]1C[C@@H]2CN(C(=O)c3ccco3)C[C@@H]2O1` was 10.3%; that for `COCC1(CNC(=O)[C@@]23CNC[C@@H]2CN(C2CCCC2)C3)CC1` was 12.8%.

With `CCN(Cc1ccc2cccc(O)c2n1)CC1CCCO1` (stereo not given), the Percent Effect was 74%.

As for `COc1cc(C#N)ccc1OC12CCCN(CC1)C2` (stereo not given), the Percent Effect came out at 23.1%. The same measure for `CCN(CC)[C@H]1COC[C@@H]2CN(Cc3cnn(C)c3)C[C@@H]21`: 15.8%; for `O=C(NC1CCCC1)N1C[C@H]2CN(c3ccncc3)C[C@@]2(C(=O)O)C1`: -1.96%; for `O=C(c1cncc(N2CCC3(CCCNC3)C2)n1)N1CCCC1` (stereo not given): 56.7%. With `Cn1cc(CCC(=O)N2C[C@@H]3CC[C@H](C2)N(Cc2ccccn2)C3)cn1`, the Percent Effect turned out to be 24.1%.

As to `CN(C)CCN1C(=O)C[C@@H]2[C@@H]1CCN2S(=O)(=O)c1ccccc1`, the Percent Effect came to 13.6%. As to `CCCn1nc2c(cc1=O)CN(Cc1ncc(C(C)(C)C)o1)CC2`, the Percent Effect came to 45.5%. The same measure for `COCCN1CCO[C@@H]2CN(C(=O)COc3ccc(C)cc3)C[C@@H]2C1`: 10.3%; for `Cc1ccccc1CN1C[C@@H]2COC[C@]2(CNC(=O)C2CCC2)C1`: 13.9%; for `CC(C)(C)SCCN1CC(=O)N2CC[C@@H](O)C[C@H]2C1=O`: 10.6%.

As for `c1ccc(-n2cc(CNCC3CCCN3c3cccnn3)nn2)cc1` (stereo not given), the Percent Effect is 6.14%. Consider `CC(CCc1ccccc1)NC(=O)Nc1cnn(CC(N)=O)c1` (stereo not given), for which the Percent Effect amounted to 24.3%.

On to `COc1ccccc1N1CCC(NCc2c(C)noc2C)C1` (stereo not given), for which the Percent Effect stood at 7.14%. The value for `Cc1nc(C)n(CC2CCCN2Cc2nc3ccccc3nc2C)n1` (stereo not given) was 17.6%; that for `NCCc1cccc(CN2CCN(c3ccccc3)C(=O)C2)c1` was 55.7%. In the case of `Cc1cccc(C(=O)N2CCn3cnc(COCC4CC4)c3C2)c1`, the Percent Effect is 34.5%. As to `COc1cc(F)c(CN2CCN(CC(C)C)C(=O)C2C)cc1OC` (stereo not given), the Percent Effect worked out at 10.8%.

As to `CC(=O)N(Cc1noc(C)n1)C1CCN(Cc2ccccc2C#N)C1` (stereo not given), the Percent Effect is 2.7%.

Take `COc1ccc(CNCCC(=O)N2CCc3sccc3C2)cc1O`: the Percent Effect was 26.9%. As to `Nc1nc2c(s1)C(c1c(F)cccc1Cl)CC(=O)N2` (stereo not given), the Percent Effect was found to be 90%. Regarding `COC(=O)[C@@H](NC(=O)c1coc(COc2cccc(F)c2)n1)C(C)C`, the Percent Effect stood at 6.58%.

For `CC(C)n1ncc2c1NC(=O)CC2c1ccccc1Cl` (stereo not given), the Percent Effect came to 22.5%. In the case of `CC(CCc1ccccc1F)C(=O)NS(=O)(=O)N(C)C(C)C` (stereo not given), the Percent Effect amounted to 19.5%. The value for `COc1ccc(C)cc1CN1CCC(c2cc3ncccc3cn2)CC1` was 60.6%; that for `O=S(=O)(c1cccs1)N1CCN2C[C@H](OCC3CC3)C[C@H]2C1` was 10.5%. The same measure for `CCCn1nc2c(cc1=O)CN(c1ncnc3ccsc13)CC2`: 83.8%; for `COc1ccc(CN2C[C@@H]3OCCN(C)[C@@H]3C2)cc1`: 19.3%. The value for `CNc1cc(-c2ccccc2CN)c2cc[nH]c2n1` was 80.7%; that for `COCCNC(=O)[C@H]1CN(Cc2nccs2)C[C@H]2OCC[C@@H]12` was 15.2%. As to `CC(C)Oc1ccccc1C1CC(=O)Nc2nc(N3CCOCC3)sc21` (stereo not given), the Percent Effect was 97.5%. Turning to `CCn1nc2c(cc1=O)CN(Cc1coc(-c3ccccc3)n1)CC2`, the Percent Effect was 14.9%. The same measure for `O=C(c1cccnc1)N1C[C@@H]2CC[C@H](C1)N(Cc1ccc(F)cc1Cl)C2`: 7.2%; for `O=C(NC1CC1)[C@H]1C[C@H]2OCC[C@H]2N(Cc2ccc(F)cc2)C1`: 2.78%. The same measure for `CCS(=O)(=O)NC[C@]12COC[C@H]1CN(CCc1ccccc1)C2`: 2.63%. `Cc1ccsc1C(=O)Nc1cc(Br)c(=O)n(C)c1`: the Percent Effect is 107%. The same measure for `CCN(CC)C(CNC(=O)c1ccc(S(C)(=O)=O)cc1)c1ccco1` (stereo not given): 19.2%; for `O=C1[C@H]2CC[C@H](CN(Cc3ccccc3OC(F)F)C2)N1CC1CC1`: 28.9%.

Turning to `O=C(c1cscn1)N1C[C@H]2CCCC(OCc3cccnc3)[C@H]2C1` (stereo not given in full), the Percent Effect turned out to be 17%. As for `CC(=O)Cc1c(C)nn(-c2cncc(C(N)=O)c2)c1C`, the Percent Effect came to 16.5%. The value for `CCS(=O)(=O)N1CCC2(CC1)CC[C@@]1(C(=O)NC)CN(C(C)=O)C[C@@H]21` was 19.7%; that for `O=C(c1ccncc1)N1CC[C@@H]2[C@@H](CC1)OCCN2c1cccnc1` was 17.5%. The same measure for `O=C(NC[C@H]1CC[C@H](c2ccnc3ncnn32)CC1)c1ccccn1`: 7.04%. Regarding `CNc1nc2c(s1)C(c1c(F)cccc1Cl)CC(=O)N2` (stereo not given), the Percent Effect was found to be 120%. The value for `Cc1n[nH]c(C)c1CN1CC[C@@H]2[C@@H](CCC(=O)N2CCc2c[nH]cn2)C1` was 19.4%; that for `COc1ccc(CC(=O)N2C[C@@H]3COC[C@]3(CN(C)C)C2)cc1` was -47.1%; that for `CCCn1cc(NC(=O)c2ccc(S(C)(=O)=O)cc2)ccc1=O` was 94.6%. The value for `COC[C@]12COC[C@H]1CN(Cc1cc(OC)cc(OC)c1)C2` was 4.51%; that for `CCCn1nc2c(cc1=O)CN(CCCN1CCCC1=O)CC2` was 52.4%. The value for `CCN1CC2(CCOCC2)c2cc(NS(=O)(=O)CC)ccc21` was 75.2%; that for `Cc1nc([C@@H]2C[C@H]3CN(Cc4scnc4C)C[C@H]3O2)no1` was 17.1%.

Turning to `Cc1cnccc1-c1cnn(CCNC(=O)c2ccncc2)c1C1CC1`, the Percent Effect came to -1.42%. The same measure for `Cc1ccccc1NC1CCN(C(=O)CCc2ccco2)CC1`: 12.5%; for `CNc1nc2c(s1)C(c1cc(Cl)ccc1F)CC(=O)N2` (stereo not given): 42.5%; for `CN(C)C(=O)CN1CC[C@H]2CN(C3CCOCC3)C[C@@H]2C1=O`: 11.7%. The value for `CCCSCC(=O)N1C[C@H]2CC[C@@H]1CN(c1ncccn1)C2` was 4.17%; that for `CC(C)(C)c1cc(NC(=O)CN2CCc3cncnc3C2)on1` was 19.6%; that for `COC(=O)c1ccc(OC)c(Cn2cc(N)cn2)c1` was 50.6%. With `Cc1csc(CN2CC[C@H]3C[C@@H](c4noc(C)n4)O[C@@H]3C2)n1`, the Percent Effect is 12.9%. The same measure for `O=C(Nc1cccnc1)C1=Cc2ccccc2OC1`: 25%; for `COc1ccc(C(NCc2cccc(O)c2)C2CC2)cc1` (stereo not given): 69.6%.

For the molecule `COc1ccsc1C(=O)Nc1cc(Br)c(=O)n(C)c1`, the Percent Effect turned out to be 109%.

Consider `COCCN(CC1CC1)c1nc(CCN)nc2sc(C)c(C)c12`, for which the Percent Effect came out at 32.7%. The value for `Cc1ccc([C@@]2(O)CC[C@@H]3CN(S(=O)(=O)c4cn(C)nc4C)C[C@@H]32)cc1` was -15.8%; that for `Cc1nnc(NCc2ccccc2S(=O)(=O)N(C)C)c(C#N)c1C` was 22%. For `O=C(Cn1ccnc1)N1C[C@@H]2CC[C@H](Oc3cccc(F)c3)[C@@H]2C1`, the Percent Effect came to 7.29%. Consider `Cc1ccc(CN2C[C@@H]3CN(CC4CCOCC4)CCO[C@@H]3C2)s1`, for which the Percent Effect worked out at 19%. The value for `c1ccc(COC[C@H]2CC[C@H]3[C@H](CCN3Cc3ccccn3)O2)nc1` was 10%. The same measure for `CS(=O)(=O)N1C[C@@H]2COC[C@]2(COCC(=O)N2CCCC2)C1`: 2.73%.
